Here are results for 14 molecules from PubChem BioAssay (NCATS).

Several values for one entry are separate records, joined by “and”; a condition that tells them apart may be missing. Equal entries are not always repeated. Records with an inconclusive call do not appear. Activity calls are given as the source filed them. Unless noted, calls follow the shape of the dose curve; as a rule, active = well fitted curve in the direction sought with a large enough effect; inconclusive = small, poorly fitted or top-dose-only effect, or another doubt; inactive = no such curve, though single readings can be large; an effect the other way counts as inactive or inconclusive.

Test [1] deals with Zika virus NS2B-NS3 protease. The test can be described thus: Primary screen GU AMC qHTS for Zika virus inhibitors (AID 1347154).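 Also: 0% = no-inhibitor control and -100% = no-enzyme control; nearly all actives have a fitted effect of over 70% in size.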 A digest of the protocol: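 Unlinked Zika NS2B hydrophilic domain/NS3 protease domain noncovalent complex (25 nM final) in 10 mM Tris-HCl pH 8.0, 0.01% Tween 20, with AMC peptide substrate. Fluorescence (ex 340, em 450 nm) change over 15 min, room temperature; percent inhibition fitted to 4-parameter Hill equation.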
On the technique in general: In qHTS, concentration-response curves come from the screen itself.

A short description of test [2]: Primary qHTS for small molecule stabilizers of the endoplasmic reticulum resident proteome: Secreted ER Calcium Modulated Protein (SERCaMP) assay (AID 1508630). Also: % is scaled to controls: 0 for no effect and ±100 for the full control effect. A digest of the protocol: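 The SH-SY5Y reporter protocol was run at 3 concentrations up to 38.3 uM (primary) or 11 concentrations (follow-up): 16 h compound, 100 nM thapsigargin for 4 h, then extracellular luciferase luminescence.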

Test [3] is described as follows: AP1 Signaling Pathway (AID 357; active = well fitted curve in either direction with a large enough effect, not every such curve was filed as active;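 also: ME-180 reporter cells stimulated with EGF at its EC50 level; % is scaled to controls: 0 for no effect and ±100 for the full control effect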). The following applies: ME-180 AP-1-bla reporter, EGF-induced, beta-lactamase ratio, 5 h; at 17.2 µM (top of the series). A digest of the protocol: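 Modulation of EGF-driven AP-1 transcription was assessed with a beta-lactamase reporter in ME-180 cells. Compound and EC50 EGF were co-incubated 5 hours at 37 °C before 2.5-hour CCF4 loading at room temperature and dual-emission reading.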

Test [4] can be described thus: NFAT Signaling Pathway (AID 444; active = well fitted curve in either direction with a large enough effect, not every such curve was filed as active;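 also: carbachol stimulus at about its EC50 of 1 µM final; % is scaled to controls: 0 for no effect and ±100 for the full control effect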). The following applies: Jurkat NFAT-bla M1, carbachol, beta-lactamase ratio, 5 h; at 17.2 µM (top of the series). A digest of the protocol:
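Jurkat cells carrying an NFAT-driven β-lactamase reporter and co-transfected muscarinic M1 receptor were treated with compound plus carbachol (1 uM final, an EC50 level) for 5 h at 37 °C. CCF4 loading followed for 1 h at RT; 460/530 nm ratio gave %activity.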

Test [5] can be described thus: Stat Signaling Pathway (AID 446; active = well fitted curve in either direction with a large enough effect, not every such curve was filed as active;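 also: ME-180 cervical cancer cells given 40 pM IL-6 alongside compound; SIE-controlled beta-lactamase reporter measured as 460/530 nm FRET emission ratio; % is scaled to controls: 0 for no effect and ±100 for the full control effect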). The following applies: ME-180 (cervical carcinoma) SIE beta-lactamase reporter, IL-6 stimulated, 5 h; at 17.2 µM (top of the series). A digest of the protocol:
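Overnight-plated ME-180 cells bearing a STAT Inducible Element beta-lactamase reporter; 5 h co-exposure to compound and 40 pM IL-6; values normalized to 300 pM IL-6 and 125 nM JAK inhibitor controls.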

In test [6] the target is Glucocorticoid receptor (Homo sapiens) (UniProt P04150). The experiment in a line: GR-GFP Redistribution (AID 450;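 active = compounds whose dose series gives a full or clear partial fitted curve of increased nuclear translocation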; also: potency is read from the fitted curve at half-maximal effect). The conditions noted are these: U2OS GR-GFP nuclear translocation, laser cytometry, 2 h.
Test [7] shares this target. The experiment in a line: GR-EFC Redistribution (AID 451; calls by dose curve; also: potency is read from the fitted curve at half-maximal effect). The following applies: CHO-K1 GR-EFC translocation, beta-gal luminescence, 2 h. A digest of the protocol: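 CHO-K1 cells stably expressing nuclear-localized β-gal enzyme acceptor and GR fused C-terminally to the enzyme donor fragment; ligand-driven nuclear translocation restores β-gal by complementation. Compounds titrated up to 46 uM final, 2 h at 37 °C; luminescence read.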

Test [8] has as its target Mitogen-activated protein kinase 10 (Mus musculus) (UniProt Q61831). The test can be described thus: JNK3 AlphaScreen Assay (AID 530; active = well fitted curve in either direction with a large enough effect, not every such curve was filed as active). A digest of the protocol: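 Biotinylated GST-cJun(1-79) served as substrate for JNK3 in HepG2 lysates stimulated with IL-1beta and TNF-alpha. ATP was 10 uM final, pH 7.6. Ser73 phosphorylation was quantified by AlphaScreen (680 nm excitation).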
In general terms: In Alpha technology, singlet oxygen from a donor bead excites a nearby acceptor bead.

The target of test [9] is 3',5'-cyclic-AMP phosphodiesterase 4B (Homo sapiens) (UniProt Q07343). The experiment in a line: qHTS Assay for Inhibitors of PDE-IV (AID 607; active = well fitted activation curve with a large enough effect in the main read-out, with a control signal flat, not every such curve was filed as active; also: % of control where 0% means no effect). A digest of the protocol:
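Live HEK293 cells with a modified cyclic nucleotide-gated (CNG) channel report intracellular cAMP via membrane-potential dye fluorescence (ex 535/em 590 nm). Endogenous PDE-IV was targeted. Compounds were tested at up to 22.9 uM final; RO 20-1724 100 uM served as control.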

Test [10] has as its target Cytochrome P450 2D6 (Homo sapiens) (UniProt P10635). The test can be described thus: qHTS Assay for Inhibitors and Substrates of Cytochrome P450 2D6 (AID 891). Also: potency is read from the fitted curve at half-maximal effect; nearly all actives have a fitted effect of over 60% in size. A digest of the protocol:
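Luminescent read-out of luciferin formed by 5 nM human CYP2D6 demethylating 30 uM Luciferin-ME EGE (Km level) over 60 min at room temperature after NADPH regeneration addition. Data normalized to full inhibition by 1.43 uM quinidine.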

Test [11] can be described thus: qHTS Assay for Lipid Storage Modulators (AID 1519; calls by dose curve). The following applies: Drosophila S3 cells, BODIPY lipid droplet/cell ratio, laser cytometry, cells loaded with oleic acid. A digest of the protocol: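 Cells seeded at 5,000 per well were treated with compounds over a concentration series and loaded with oleic acid (400 uM, as added). Lipid droplet fluorescence (488 nm excitation, 500-530 nm channel) was read by laser-scanning cytometry and normalized to 20 uM Triacsin C.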

In test [12] the target is Ubiquitin carboxyl-terminal hydrolase 1 (Homo sapiens) (UniProt O94782). The test can be described thus: Inhibitors of USP1/UAF1: Pilot qHTS (AID 504865).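 Also: rhodamine fluorescence freed from ubiquitin-rhodamine substrate followed over time; top concentration of the series differs between compounds; % is scaled to controls: 0 for no effect and ±100 for the full control effect; nearly all actives have a fitted effect of over 35% in size.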 A digest of the protocol:
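USP1/UAF1 complex (1nM) preincubated with compound 15 min at room temperature, then Ub-Rho substrate (150nM final) added. Fluorescence read kinetically at 480/540 nm, 6 reads every 60 seconds. Buffer: 50mM HEPES pH 7.8, 0.5mM EDTA, 0.1 mg/ml BSA, 1mM TCEP, 0.01% Tween-20.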

In test [13] the target is DNA dC->dU-editing enzyme APOBEC-3G (Homo sapiens) (UniProt Q9HC16). The experiment in a line: qHTS for inhibitors of Vif-A3G interactions: Validation (AID 588379). Also: 0% is about no effect. A digest of the protocol:
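Yellow fluorescence (Ex 488, Em 500-530) of Vif-coexpressing HeLa A3G-eYFP cells, scanned by Acumen cytometer, reports blocked A3G degradation. Cells plated at 700/well overnight at 37 deg C before compound addition, then a further overnight compound incubation at 37 deg C.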

Chain of Glucocorticoid receptor (Homo sapiens) (P04150 whole entry, looked up, the tested form may be a part): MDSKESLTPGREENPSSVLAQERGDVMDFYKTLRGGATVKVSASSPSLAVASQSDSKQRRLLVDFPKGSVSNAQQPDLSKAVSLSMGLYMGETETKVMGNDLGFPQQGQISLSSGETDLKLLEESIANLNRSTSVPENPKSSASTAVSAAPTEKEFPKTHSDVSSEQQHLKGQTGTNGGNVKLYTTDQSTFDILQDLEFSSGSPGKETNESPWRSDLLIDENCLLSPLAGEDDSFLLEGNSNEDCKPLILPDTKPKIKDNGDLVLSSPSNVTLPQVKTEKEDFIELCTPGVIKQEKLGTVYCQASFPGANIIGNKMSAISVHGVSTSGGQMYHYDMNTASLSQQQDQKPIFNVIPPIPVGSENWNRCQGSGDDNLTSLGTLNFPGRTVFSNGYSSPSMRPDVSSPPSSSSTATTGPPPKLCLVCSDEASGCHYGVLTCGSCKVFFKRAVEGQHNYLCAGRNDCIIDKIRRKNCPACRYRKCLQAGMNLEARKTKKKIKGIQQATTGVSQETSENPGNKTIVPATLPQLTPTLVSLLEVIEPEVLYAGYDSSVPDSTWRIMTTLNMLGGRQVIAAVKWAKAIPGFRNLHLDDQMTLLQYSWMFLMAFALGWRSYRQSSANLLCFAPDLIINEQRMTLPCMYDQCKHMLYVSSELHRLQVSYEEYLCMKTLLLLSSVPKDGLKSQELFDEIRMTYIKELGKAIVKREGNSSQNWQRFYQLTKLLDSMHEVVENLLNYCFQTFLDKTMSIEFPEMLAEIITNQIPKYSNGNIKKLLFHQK
Chain of Ubiquitin carboxyl-terminal hydrolase 1 (Homo sapiens) (O94782 whole entry, looked up): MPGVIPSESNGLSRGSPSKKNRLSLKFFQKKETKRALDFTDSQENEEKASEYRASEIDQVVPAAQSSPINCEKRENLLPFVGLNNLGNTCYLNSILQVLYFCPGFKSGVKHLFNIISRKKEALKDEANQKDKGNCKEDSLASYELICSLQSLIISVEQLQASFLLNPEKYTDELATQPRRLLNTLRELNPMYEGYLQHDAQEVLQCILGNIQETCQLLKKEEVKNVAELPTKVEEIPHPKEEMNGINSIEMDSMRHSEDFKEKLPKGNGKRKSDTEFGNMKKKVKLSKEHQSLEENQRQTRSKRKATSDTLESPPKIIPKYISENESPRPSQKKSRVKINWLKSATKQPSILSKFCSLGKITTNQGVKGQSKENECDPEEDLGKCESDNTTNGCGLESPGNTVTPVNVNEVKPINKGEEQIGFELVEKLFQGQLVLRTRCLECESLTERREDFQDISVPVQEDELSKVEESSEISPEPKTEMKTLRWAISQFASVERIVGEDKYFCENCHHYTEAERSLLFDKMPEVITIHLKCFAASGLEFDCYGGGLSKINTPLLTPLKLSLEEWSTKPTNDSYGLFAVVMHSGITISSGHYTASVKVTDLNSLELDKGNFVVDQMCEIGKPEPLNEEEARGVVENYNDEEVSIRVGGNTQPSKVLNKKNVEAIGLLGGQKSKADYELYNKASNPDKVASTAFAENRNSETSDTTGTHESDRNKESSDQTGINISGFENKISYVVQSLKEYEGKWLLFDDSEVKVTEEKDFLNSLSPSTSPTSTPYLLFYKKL
Chain of 3',5'-cyclic-AMP phosphodiesterase 4B (Homo sapiens) (Q07343 whole entry, looked up): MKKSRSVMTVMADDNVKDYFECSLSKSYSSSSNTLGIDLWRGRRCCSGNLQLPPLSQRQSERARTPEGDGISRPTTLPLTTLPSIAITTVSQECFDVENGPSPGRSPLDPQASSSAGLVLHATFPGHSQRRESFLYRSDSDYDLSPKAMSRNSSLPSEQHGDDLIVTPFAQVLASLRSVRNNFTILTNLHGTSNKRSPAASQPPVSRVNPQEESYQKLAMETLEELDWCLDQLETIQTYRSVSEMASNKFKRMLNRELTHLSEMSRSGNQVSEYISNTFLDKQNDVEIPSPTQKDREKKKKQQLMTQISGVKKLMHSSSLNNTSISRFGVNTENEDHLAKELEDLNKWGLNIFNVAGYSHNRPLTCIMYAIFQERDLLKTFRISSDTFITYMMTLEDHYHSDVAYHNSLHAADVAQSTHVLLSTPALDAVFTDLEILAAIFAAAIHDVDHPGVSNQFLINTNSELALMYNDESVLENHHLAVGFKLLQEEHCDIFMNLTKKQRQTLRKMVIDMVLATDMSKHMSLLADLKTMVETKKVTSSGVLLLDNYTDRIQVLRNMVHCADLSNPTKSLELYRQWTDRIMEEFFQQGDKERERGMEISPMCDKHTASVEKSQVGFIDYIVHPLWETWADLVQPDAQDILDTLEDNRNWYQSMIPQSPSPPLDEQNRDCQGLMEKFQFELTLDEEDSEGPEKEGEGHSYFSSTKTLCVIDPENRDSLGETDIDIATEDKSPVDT
Chain of DNA dC->dU-editing enzyme APOBEC-3G (Homo sapiens) (Q9HC16 whole entry, looked up): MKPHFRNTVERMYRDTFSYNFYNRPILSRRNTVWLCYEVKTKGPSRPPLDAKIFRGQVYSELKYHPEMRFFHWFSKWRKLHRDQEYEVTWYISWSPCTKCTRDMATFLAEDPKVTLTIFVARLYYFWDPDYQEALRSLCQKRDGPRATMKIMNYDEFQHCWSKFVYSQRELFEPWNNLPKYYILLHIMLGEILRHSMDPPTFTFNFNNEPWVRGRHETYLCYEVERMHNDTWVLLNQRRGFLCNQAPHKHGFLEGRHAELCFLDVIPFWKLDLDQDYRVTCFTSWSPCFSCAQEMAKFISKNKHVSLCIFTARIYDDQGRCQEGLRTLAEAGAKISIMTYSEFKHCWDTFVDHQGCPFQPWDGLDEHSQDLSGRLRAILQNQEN
Chain of Cytochrome P450 2D6 (Homo sapiens) (P10635 whole entry, looked up): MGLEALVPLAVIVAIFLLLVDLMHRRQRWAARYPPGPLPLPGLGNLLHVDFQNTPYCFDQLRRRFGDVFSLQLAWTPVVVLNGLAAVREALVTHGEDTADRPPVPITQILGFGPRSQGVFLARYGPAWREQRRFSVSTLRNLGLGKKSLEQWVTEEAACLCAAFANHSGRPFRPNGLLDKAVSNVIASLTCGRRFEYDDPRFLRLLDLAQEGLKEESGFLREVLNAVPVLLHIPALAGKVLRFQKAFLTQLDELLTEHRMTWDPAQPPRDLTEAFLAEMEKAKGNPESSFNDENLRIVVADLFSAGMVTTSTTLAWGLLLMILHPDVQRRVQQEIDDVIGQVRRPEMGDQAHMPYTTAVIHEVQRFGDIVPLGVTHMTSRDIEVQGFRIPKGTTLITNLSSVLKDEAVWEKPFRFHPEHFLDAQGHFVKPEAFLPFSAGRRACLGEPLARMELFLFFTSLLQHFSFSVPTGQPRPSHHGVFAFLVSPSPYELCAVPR

On to `COC(=O)/C=C/c1cc(O)ccc1O`, for which the Potency result in test [1] and in test [2] was “inactive” in each case.

Consider `CC(C)c1ccc2c(c1)CC[C@H]1[C@](C)(CN)CCC[C@]21C`, for which the Potency result in [1] and in [2] was “inactive” in each case.

For the molecule `C[C@@]12CCC[C@H]1C1CC[C@H]3C[C@H](O)CC[C@]3(C)C1CC2` (some centres not stated), the Potency entry in [1] and in [2] was “inactive” throughout.

As to `Nc1ccnc2c1ncn2[C@@H]1O[C@H](CO)[C@@H](O)[C@H]1O`, the Potency entry in test [1] and in test [2] was “inactive” throughout.

In the case of `CC(=O)N[C@@H](CSC/C=C(\C)CCC=C(C)C)C(=O)O`, the Potency result in test [1] and in test [2] was “inactive” throughout.

For `NCCCCCc1cnc[nH]1`, the Potency entry in test [1] and in [2] was “inactive” throughout.

Consider `COc1cccc2c1C(=O)c1c(O)c3c(c(O)c1C2=O)C[C@@](O)(C(=O)CO)C[C@@H]3O[C@@H]1C[C@H](N)[C@H](O)[C@H](C)O1`, for which the Potency entry in test [1] and in test [2] was “inactive” in each case.

For the molecule `N[C@@]1(C(=O)O)CN[C@@H](C(=O)O)C1`, the Potency result in [1] and in [2] was “inactive” in each case.

Consider `CC[C@@H](C)[C@@H](CO[C@@H](Cc1ccccc1)C(=O)N[C@@H](CCS(C)(=O)=O)C(=O)OC(C)C)NC[C@@H](N)CS`, for which the Potency result in test [1] and in [2] was “inactive” in each case.

In the case of `COC(=O)[C@@H]1[C@H]2C[C@H]3c4[nH]c5ccccc5c4CCN3C[C@H]2CC[C@@H]1O`, the Potency result in test [1] and in test [2] was “inactive” each time.

Take `N[C@@H](C(=O)O)[C@@H](CC(=O)O)c1ccc(Cl)cc1`: the Potency entry in test [1] and in test [2] was “inactive” in each case.

As to `CC(C)NC[C@H](O)c1ccc2ccccc2c1`, the activity change, negative = inhibition in test [3] was 1.15% (inactive); in test [4], -18.4% (inactive); in test [11] (at 25.7 µM (top of the series)) it was -2.39% (inactive); in test [11] (at 57.5 µM (top of the series)), -0.481% (inactive). For the same molecule, in test [5], the activity, negative = inhibition was -5.4% (inactive). Moreover, the Potency is > 20.6 µM (inactive) and > 46 µM (inactive) in test [6]; > 20.6 µM (inactive) and > 46 µM (inactive) in [7]; 3.16 µM (active) in [10]. Moreover, the Potency result in test [8], in test [9], in test [12], in test [13], in test [1] and in test [2] was “inactive” throughout. The max response in test [11] (measured here: cell count channel max response) is 2.13% and 8.48%; in [11] (measured here: lipid channel max response) it was -2.74% and 9.7%.

As to `COC(C)(C)CCCC(C)C/C=C/C(C)=C/C(=O)O` (configuration not stated), the Potency entry in [1] and in test [2] was “inactive” each time.

Consider `Nc1c(S(=O)(=O)O)cc(Nc2cccc3ccccc23)c2c1C(=O)c1ccccc1C2=O`, for which the Potency entry in [1] and in test [2] was “inactive” each time.
